Source: PubChem (several laboratories)
The list is not random: actives were taken first. Their share in the collection is about 28%.
CYP2C9 inh – blockers of cytochrome P450 2C9 activity – biochemical, luminescence, ADME assay, primary screen; inhibition, % at 5 µM; 20% of 96,000 active; CYP2C9 Supersomes, luciferin-H conversion; AID 777, 2007; P11712;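 active = blocking of liver enzyme CYP2C9 beyond about 50% at 5 µM, limit read from the data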
CYP2C9 act – human CYP2C9 activators, primary screen, biochemical, luminescence | activation factor at 5 µM | 1.4% of 96,000 active | Cytochrome P450 2C9 (Homo sapiens), P11712 | recombinant CYP2C9, luciferin-H conversion; stronger effect = higher value; factor 1 = untreated enzyme, 0 = blocked;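 active = activation factor of 2 or more for CYP2C9 at a 5 µM dose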;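 also: 0 = sulfaphenazole-blocked wells and 1 = vehicle-only wells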
Plk1 PBD FP – Plk1 polo box domain binding inhibitors, primary screen, biochemical, fluorescence polarization | Serine/threonine-protein kinase PLK1 (Homo sapiens), P53350 | Plk1 PBD phosphopeptide binding | inhibition, %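 (tested at about 20 µM)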 | 0.13% of 97,000 active; in the data active = inhibition above about 34%, passing the limit was not always enough
Target sequence (P53350 whole entry, looked up, the tested form may be a part): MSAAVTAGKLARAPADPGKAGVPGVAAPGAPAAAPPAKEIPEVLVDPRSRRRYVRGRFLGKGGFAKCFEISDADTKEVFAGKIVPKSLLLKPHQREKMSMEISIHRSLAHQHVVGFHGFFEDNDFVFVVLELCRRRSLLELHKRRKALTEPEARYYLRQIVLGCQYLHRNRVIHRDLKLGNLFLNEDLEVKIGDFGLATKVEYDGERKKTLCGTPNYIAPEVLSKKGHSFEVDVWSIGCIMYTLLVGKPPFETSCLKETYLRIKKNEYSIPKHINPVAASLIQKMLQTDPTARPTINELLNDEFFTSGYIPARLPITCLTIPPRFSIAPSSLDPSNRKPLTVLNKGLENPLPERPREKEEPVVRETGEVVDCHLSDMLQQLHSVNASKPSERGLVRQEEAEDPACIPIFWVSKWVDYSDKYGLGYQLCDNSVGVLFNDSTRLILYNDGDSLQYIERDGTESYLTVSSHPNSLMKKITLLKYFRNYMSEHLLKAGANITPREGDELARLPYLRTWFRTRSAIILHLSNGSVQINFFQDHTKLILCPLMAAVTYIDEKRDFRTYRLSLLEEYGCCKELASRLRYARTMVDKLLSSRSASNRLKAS
CYP2C19 activ – human CYP2C19 activators, primary screen, biochemical, luminescence; Cytochrome P450 2C19 (Homo sapiens), P33261; recombinant CYP2C19, luciferin-H EGE luminescence; stronger effect = higher value; 0 = fully inhibited enzyme, 1 = untreated enzyme; activation factor at 5 µM; 96,000 tested, under 10 active;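 active = activation factor of at least 2 at 5 µM in the primary screen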;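 also: 0 = wells with 2.5 mM tranylcypromine and 1 = vehicle-only wells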
PLK1 kinase inh – human PLK1 kinase inhibitors, primary screen, biochemical, TR-FRET; AID 619, 2007; Serine/threonine-protein kinase PLK1 (Homo sapiens), P53350; 0.53% of 97,000 active; inhibition, % at 10 µM; recombinant PLK1 kinase, TR-FRET peptide phosphorylation;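 active = inhibition of 50% or more in the single-concentration screen; inactive = inhibition below 50%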;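 also: 0% = DMSO max control and 100% = H-89 dihydrochloride min control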
CYP2C19 inh – blockers of cytochrome P450 2C19 activity – biochemical, luminescence, ADME assay, primary screen | P33261 | CYP2C19 Supersomes, luciferin-H EGE luminescence, 30 min | inhibition, % at 5 µM | 21% of 96,000 active;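 active = CYP2C19 inhibition above a set limit at 5 µM in the primary screen, cut at about 50% in these data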;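 also: plate controls were negative control wells for no effect and 2.5 mM tranylcypromine positive control for full effect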
An asterisk follows results filed as active.

CCOc1ccc(C(=O)Nc2ccccc2N2CCCC2)cc1 was read as CYP2C9 inh -9, CYP2C9 act 1.1, Plk1 PBD FP -16, CYP2C19 activ 0.9, PLK1 kinase inh -7 and CYP2C19 inh 10.
Screening O=Nc1c(O)n(Cc2cccc(Cl)c2)c2ccccc12 returned CYP2C9 inh 74*, CYP2C9 act 0.3, Plk1 PBD FP -8, CYP2C19 activ 0.4, PLK1 kinase inh 5 and CYP2C19 inh 56*.
Cc1ccc(CN(C#N)c2nc(C)cc(C)n2)cc1 was read as CYP2C9 inh -52, CYP2C9 act 1.5, Plk1 PBD FP -6, CYP2C19 activ 0.6, PLK1 kinase inh -8 and CYP2C19 inh 44.
CCn1ccc(C(=O)NC2=C(C#N)CCC2)n1 was read as CYP2C9 inh 6, CYP2C9 act 0.9, Plk1 PBD FP 18, CYP2C19 activ 0.9, PLK1 kinase inh -3 and CYP2C19 inh 10.
`COc1ccc(-c2nnc(-c3ccc(OCC(C)C)cc3)o2)cc1` gave CYP2C9 inh 19, CYP2C9 act 0.8, Plk1 PBD FP -15, CYP2C19 activ 1, PLK1 kinase inh -7 and CYP2C19 inh -2.
CCn1cc(C(=O)Nn2cnnc2)c(=O)c2ccc(C)nc21 was read as PLK1 kinase inh -6.
`COc1cc2c(cc1OC)CN(C(=O)C1(c3ccccc3)CC1)CC2` gave CYP2C9 inh 54*, CYP2C9 act 0.5, Plk1 PBD FP 5, CYP2C19 activ 0.6, PLK1 kinase inh -4 and CYP2C19 inh 37.
For Cc1ccc(NCc2nnc(SCCN3CCCCC3)n2CC2CCCO2)c(C)c1 (centres undefined) the results were CYP2C9 inh -2, CYP2C9 act 1, Plk1 PBD FP -10, CYP2C19 activ 1.1, PLK1 kinase inh -8 and CYP2C19 inh -9.
For O=C1CSC(c2ccc3c(c2)OCO3)N1c1ccc(Oc2ccccc2)cc1 (centres undefined) the results were CYP2C9 inh 60*, CYP2C9 act 0.4, Plk1 PBD FP 3, CYP2C19 activ 0.7, PLK1 kinase inh -5 and CYP2C19 inh 31.
For CCN(CC)CCn1nc(C)nc1-c1ccccc1O the results were CYP2C9 inh 13, CYP2C9 act 0.9, Plk1 PBD FP 6, CYP2C19 activ 0.1, PLK1 kinase inh -5 and CYP2C19 inh 88*.
For CC1(C)Cc2ccccc2-c2nnc(SCc3ccccc3)n21 the results were Plk1 PBD FP -13 and PLK1 kinase inh -8.
`Cc1nn(C/C(C#N)=N\O)c(C)[n+]1N` gave CYP2C9 inh -17, CYP2C9 act 1.2, Plk1 PBD FP -8, CYP2C19 activ 1.1, PLK1 kinase inh -4 and CYP2C19 inh -12.
Screening Clc1cccc(-c2ccc(/C=N/n3cnnc3)o2)c1 returned CYP2C9 inh 25, CYP2C9 act 0.8, CYP2C19 activ 0.5 and CYP2C19 inh 51*.
N#CCSc1ccsc1C(=O)Nc1ccc(F)cc1 was read as CYP2C9 inh -23, CYP2C9 act 1.2, Plk1 PBD FP -4, CYP2C19 activ 0.5, PLK1 kinase inh -12 and CYP2C19 inh 53*.
C=CCSC1=C(C#N)C(c2cccc(OC)c2)CC(=O)N1 (centres undefined) was read as CYP2C9 inh 36, CYP2C9 act 0.6, Plk1 PBD FP -7, CYP2C19 activ 0.5, PLK1 kinase inh -7 and CYP2C19 inh 52*.
For O=C1OCCC1Sc1nnc(-c2cccs2)n1Cc1ccccc1 (centres undefined) the results were CYP2C9 inh 10, CYP2C9 act 0.9, CYP2C19 activ 0.9 and CYP2C19 inh 9.
`COC(=O)c1sc(=S)n(-c2cccc(Cl)c2)c1N` gave CYP2C9 inh 9, CYP2C9 act 0.9, Plk1 PBD FP -11, CYP2C19 activ 0.9, PLK1 kinase inh -4 and CYP2C19 inh 14.
For COC(=O)[C@@H](NC(=O)NC1CCCc2ccccc21)C(C)C (some centres undefined) the results were CYP2C9 inh 3, CYP2C9 act 1, Plk1 PBD FP 13, CYP2C19 activ 0.9, PLK1 kinase inh -1 and CYP2C19 inh 6.
`COc1ccc(N2CCC(CNC(=O)Nc3ccccc3)C2)cc1` (centres undefined) gave CYP2C9 inh 38, CYP2C9 act 0.6, Plk1 PBD FP 8, CYP2C19 activ 0.4, PLK1 kinase inh -23 and CYP2C19 inh 60*.
For CCOC(=O)C1=C(C)Nc2nc(SC)nn2C1c1ccc(C(=O)OC)cc1 (centres undefined) the results were CYP2C9 inh 18, CYP2C9 act 0.8, Plk1 PBD FP 8, CYP2C19 activ 0.8, PLK1 kinase inh -14 and CYP2C19 inh 19.
Screening O=c1[nH]c2cc3c(cc2cc1C(c1nnnn1C1CCCCC1)N1CCSCC1)OCCO3 (centres undefined) returned Plk1 PBD FP -16 and PLK1 kinase inh -28.
`O=C(CCC1COc2ccccc2O1)NCC1COc2ccccc2O1` (centres undefined) gave Plk1 PBD FP -2 and PLK1 kinase inh -9.
Screening CC(=O)C1=C(O)C(=O)N(Cc2cccnc2)C1c1ccc(Cl)cc1Cl (centres undefined) returned Plk1 PBD FP -19 and PLK1 kinase inh -5.
Screening CCOc1ccc(C(C)=O)cc1N1C(=O)C2C3C=CC(C3)C2C1=O (centres undefined) returned CYP2C9 inh -5, CYP2C9 act 1, Plk1 PBD FP 5, CYP2C19 activ 1, PLK1 kinase inh 28 and CYP2C19 inh 1.
CCc1sc(NS(C)(=O)=O)nc1-c1ccccc1 was read as CYP2C9 inh 18, CYP2C9 act 0.8, Plk1 PBD FP -2, CYP2C19 activ 0.9, PLK1 kinase inh -7 and CYP2C19 inh 10.
Screening CC(CCc1ccccc1)NC(=O)c1ccncc1 (centres undefined) returned CYP2C9 inh 94*, CYP2C9 act 0.1, Plk1 PBD FP -1, CYP2C19 activ 0, PLK1 kinase inh 2 and CYP2C19 inh 100*.
CC(C)COC(=O)n1c(SCC(=O)N(C)C)nc2ccccc21 was read as CYP2C9 inh 78*, CYP2C9 act 0.2, Plk1 PBD FP 11, CYP2C19 activ 0.4, PLK1 kinase inh -11 and CYP2C19 inh 65*.
For CCCCNC(=O)C1CC(c2cccc([N+](=O)[O-])c2)=NO1 (centres undefined) the results were CYP2C9 inh -99, CYP2C9 act 2*, Plk1 PBD FP 3, CYP2C19 activ 1, PLK1 kinase inh -7 and CYP2C19 inh 0.
